Assay [1] deals with EPHA3. The following applies: concentration: 1 μM, replicates: in singlicate, n = 1.
In assay [2] the test system is EPHA4. The following applies: concentration: 1 μM, replicates: in singlicate, n = 1.
The subject of assay [3] is EPHA5. The following applies: concentration: 1 μM, replicates: in singlicate; n = 1.
In assay [4] the test system is EPHA6. The following applies: concentration: 1 μM, replicates: in singlicate, n = 1.
Assay [5] concerns EPHA7. The conditions noted are these: concentration: 1 μM, replicates: in singlicate, n = 1.
Assay [6] concerns EPHA8. The following applies: concentration: 1 μM, replicates: in singlicate, n = 1.
Assay [7] concerns EPHB1. The conditions noted are these: concentration: 1 μM, replicates: in singlicate, n = 1.
The test system of assay [8] is EPHB2. The following applies: concentration: 1 μM, replicates: in singlicate; n = 1.
Assay [9] has as its system EPHB3. The following applies: concentration: 1 μM, replicates: in singlicate, n = 1.
For assay [10], the system named is EPHB4. The following applies: concentration: 1 μM, replicates: in singlicate, n = 1.
Assay [11] deals with EPHB6. The following applies: concentration: 1 μM, replicates: in singlicate, n = 1.
Assay [12] relates to ERBB2. The following applies: concentration: 1 μM, replicates: in singlicate, n = 1.
The test system of assay [13] is ERBB3. The following applies: concentration: 1 μM, replicates: in singlicate, n = 1.
In assay [14] the test system is ERBB4. The conditions noted are these: concentration: 1 μM, replicates: in singlicate, n = 1.
In assay [15] the test system is T1, ERK1.
T1 construct: gene MAPK3
The following applies: concentration: 1 μM, replicates: in singlicate, n = 1.

For assay [16], the system named is T2, ERK2.
T2 construct: gene MAPK1
The conditions noted are these: concentration: 1 μM, replicates: in singlicate; n = 1.

Assay [17] relates to T3, ERK3.
T3 construct: gene MAPK6
The following applies: concentration: 1 μM, replicates: in singlicate, n = 1.

The test system of assay [18] is T4, ERK4.
T4 construct: gene MAPK4
The following applies: concentration: 1 μM, replicates: in singlicate, n = 1.

The subject of assay [19] is T5, ERK5.
T5 construct: gene MAPK7
The following applies: concentration: 1 μM, replicates: in singlicate; n = 1.

The subject of assay [20] is T6, ERK8.
T6 construct: gene MAPK15
The following applies: concentration: 1 μM, replicates: in singlicate, n = 1.

Molecules are shown by their SMILES. “And” between values parts separate entries of the source, which are not always exact repeats. Identical values can stand only once. Like-named read-outs stand apart in the source and are kept apart here.
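Also: KINOMEscan kinase panel screen.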

For `C[C@@H](Oc1cc(-n2cnc3ccc(NC(=O)NC(C)(C)C)cc32)sc1C(N)=O)c1ccccc1Cl` [GSK346294], the “%Inh” value in assay [1] came to 26%; in assay [2], 3%; in assay [3], 0%; in [4], 5%; in assay [5], 17%; in assay [6], 27%. The “%Inh” value in assay [7] amounted to 14%; in assay [8], 15%; in assay [9] it was 18%; in assay [10] it was 7%; in [11], 21%; in assay [12], 15%. In addition, the “%Inh” value in [13] is on record as 22%; in [14] it was 0%; in assay [15] it was 0%; in assay [16] it was 0%; in assay [17], 7%; in assay [18] it was 19%. Also, the “%Inh” value in assay [19] and in assay [20] was 0% in each case.

Regarding `COc1ccc(S(=O)(=O)NC2CCN(c3cc(C)nc(Nc4cccc(C#N)c4)n3)CC2)cc1.O=C(O)C(F)(F)F` [GSK1653539], the “%Inh” value turned out to be 7% in [1]; 11% in assay [2]; 0% in [3]; 0% in assay [4]; 0% in [5]; 0% in assay [6]. The “%Inh” value in assay [7] amounted to 7%; in assay [8], 0%; in assay [9], 13%; in assay [10], 16%; in [11], 14%; in [12] it was 0%. Besides, the “%Inh” value is given as 0% in assay [13]; 0% in assay [14]; 0% in assay [15]; 0% in assay [16]; 13% in assay [17]; 0% in assay [18]. In addition, the “%Inh” value in assay [19] and in assay [20] was 0% in each case.

For `Cl.Nc1ncnc2occ(-c3ccc(NC(=O)Nc4cc(C(F)(F)F)ccc4F)cc3)c12` [SB-707548], the “%Inh” value in assay [1] is on record as 76%; in assay [2], 93.9%; in assay [3], 91.5%; in assay [4] it was 99.3%; in assay [5], 98.9%; in [6] it was 99.7%. Further, the “%Inh” value in [7] is recorded as 96%; in assay [8] it was 94.4%; in assay [9] it was 94.7%; in [10], 96%; in [11], 98.6%; in [12] it was 44%. Moreover, the “%Inh” value in [13] was 24%; in [14], 23%; in assay [15], 0%; in assay [16], 0%; in assay [17], 0%; in [18], 8%. Also, the “%Inh” value in assay [19] is 12%; in assay [20] it was 99.2%.

Regarding `COc1ccc(Nc2nccc(N3CCC(NC(=O)Nc4cccc(C(C)=O)c4)C3)n2)cc1` (stereo not drawn) [GSK1379731], the “%Inh” value in assay [1] is listed as 0%; in assay [2] it was 6%; in assay [3] it was 0%; in assay [4] it was 0%; in assay [5], 0%; in assay [6] it was 9%. The “%Inh” value in assay [7] was 0%; in assay [8], 0%; in [9] it was 9%; in [10], 5%; in [11] it was 0%; in assay [12] it was 14%. Besides, the “%Inh” value was 0% in assay [13]; 5% in assay [14]; 0% in assay [15]; 0% in [16]; 7% in assay [17]; 0% in assay [18]. Further, the results for the “%Inh” value in [19] and in assay [20] were 0% and 25%, respectively.

On to `NCCNS(=O)(=O)c1ccc(-c2ccnc3[nH]ccc23)cc1` [GSK977617], for which the “%Inh” value was 52% and 31% in assay [1] (1 µM); 6% and 0% in [2] (1 µM); 0% in [3]; 5% and 0% in assay [4] (1 µM); 16% and 15% in assay [5] (1 µM); 13% and 16% in [6] (1 µM). Besides, the “%Inh” value was 23% and 15% in assay [7] (1 µM); 0% in [8]; 11% and 0% in [9] (1 µM); 11% and 1% in assay [10] (1 µM); 13% and 24% in assay [11] (1 µM); 37% and 0% in [12] (1 µM). For the same molecule, the “%Inh” value in assay [13] (1 µM) was 3% and 0%; in assay [14] (1 µM) it was 47% and 0%; in assay [15] (1 µM) it was 8% and 0%; in [16] it was 0%; in assay [17] (1 µM), 12% and 17%; in [18] (1 µM), 3% and 25%. The “%Inh” value in [19] is 0%; in [20] (1 µM), 46% and 17%.

Turning to `N#Cc1ccc(-c2cc(-c3c[nH]nc3-c3ccccn3)ccn2)cc1` [GW693028], the “%Inh” value worked out at 18% in assay [1]; 2% in [2]; 0% in assay [3]; 0% in assay [4]; 44% in [5]; 39% in [6]. The “%Inh” value is 7% in [7]; 8% in assay [8]; 5% in [9]; 11% in [10]; 2% in [11]; 28% in assay [12]. Further, the “%Inh” value turned out to be 0% in assay [13]; 27% in [14]; 6% in assay [15]; 0% in [16]; 0% in [17]; 3% in assay [18]. Besides, the entries for the “%Inh” value in assay [19] and in [20] were 0% and 10%, respectively.

As for `Fc1ccc(-c2ncn(CCCN3CCOCC3)c2-c2ccccn2)cc1` [SB-211742], the “%Inh” value in [1] was 0%; in assay [2] it was 8%; in [3] it was 0%; in assay [4], 0%; in assay [5], 0%; in [6] it was 9%. Also, the “%Inh” value amounted to 20% in [7]; 0% in assay [8]; 20% in assay [9]; 28% in assay [10]; 0% in assay [11]; 10% in assay [12]. Also, the “%Inh” value in [13] was found to be 52%; in [14], 6%; in assay [15] it was 0%; in assay [16], 5%; in [17], 0%; in assay [18], 0%. The figures for the “%Inh” value in assay [19] and in [20] were 19% and 0%, respectively.

For the molecule `O=C(Nc1n[nH]c2cc(-c3cccc(F)c3)ccc12)C1CC1` [SB-735464], the “%Inh” value is 17% in assay [1]; 24% in [2]; 0% in assay [3]; 14% in [4]; 14% in assay [5]; 13% in assay [6]. Further, the “%Inh” value was determined as 0% in assay [7]; 0% in assay [8]; 20% in [9]; 21% in assay [10]; 14% in [11]; 21% in assay [12]. The “%Inh” value in assay [13] stood at 0%; in assay [14] it was 7%; in [15] it was 0%; in assay [16], 0%; in [17], 0%; in assay [18], 0%. Also, the “%Inh” value in [19] is reported as 8%; in [20], 32%.

`O=c1cc(N2CCOCC2)nc2n(Cc3cccc(C(F)(F)F)c3)ccn12` [GSK2297543]: the “%Inh” value in assay [1] is recorded as 0%; in [2], 6%; in [3] it was 0%; in assay [4], 0%; in assay [5], 0%; in [6], 2%. The “%Inh” value in assay [7] is listed as 24%; in assay [8], 0%; in [9], 3%; in assay [10], 7%; in assay [11], 0%; in assay [12], 16%. The “%Inh” value in assay [13] turned out to be 0%; in assay [14] it was 5%; in assay [15], 0%; in assay [16], 0%; in [17], 0%; in assay [18], 12%. In addition, the “%Inh” value in assay [19] and in assay [20] was 0% throughout.
